Screening results deposited in PubChem BioAssay by National Center for Advancing Translational Sciences (NCATS).
HP1b chromo inh = HP1-beta chromodomain-methylated histone interaction inhibition; P83916; AlphaScreen HP1-beta / biotin-H3K9me3 peptide binding; Potency, µM (doses to about 114 µM), actives largely listed as inhibitors; 390,000 compounds, 0.56% hits; AID 540317; note: nearly all actives have a fitted effect of over 70% in size
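AlphaScreen: HP1-beta (50 nM) preformed 30 min with biotin-H3(1-18)K9me3 peptide (50 nM) in PBS pH 7.4, 0.01% Tween-20. Compound added for 30 min at RT, then streptavidin donor/nickel chelate acceptor beads (10 ug/mL) for 30 min.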
G9a block = blocks human histone lysine methyltransferase G9a; 350,000 compounds, 8.8% hits; G9a H3K9 monomethylation, AlphaScreen, 2 h; AID 504332; Potency, µM (top dose mostly 102 µM), usual class: inhibitors; Q96KQ7; note: nearly all actives have a fitted effect of over 75% in size
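G9a (20 nM) was preincubated 15 min with compound, then reacted 2 h at room temperature with 500 nM biotin-H3K9 peptide and 20 µM SAM. Monomethyl-H3K9 detected by AlphaScreen using anti-H3K9me1 antibody.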
CtBP-E1A inh = CtBP/E1A binding inhibition | AlphaScreen GST-E1A/His-CtBP binding, 1536-well; hits give low values | activity change, % (no concentration beside the values) | 340,000 compounds, 0.49% hits; in the data active = activity change below about -65%; inconclusive = mostly about -30% to -63%
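GST-E1A and His-tagged CtBP (125 nM each as 5X stock) were preincubated with pin-transferred compound for 2 h at 37 °C in the dark, then glutathione donor and nickel acceptor beads were added for 1 h before AlphaScreen reading.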
JMJD2A Tudor = JMJD2A Tudor domain (human) inhibition; O75164; AlphaScreen JMJD2A-Tudor / H3K4me3 peptide binding; Potency, µM (highest dose often 114 µM), usual class: inhibitors; 390,000 compounds, 4.4% hits; note: nearly all actives have a fitted effect of over 50% in size
Six1-Eya2 inh = inhibitors of human Six1/Eya2 interaction; activity change, % (test concentration not listed); AlphaScreen GST-Six1/His-Eya2 binding, biochemical; hits give low values; 360,000 compounds, 0.56% hits; in the data active = activity change below about -65%; inconclusive = mostly about -30% to -63%
Target sequence (O00167 whole entry, looked up): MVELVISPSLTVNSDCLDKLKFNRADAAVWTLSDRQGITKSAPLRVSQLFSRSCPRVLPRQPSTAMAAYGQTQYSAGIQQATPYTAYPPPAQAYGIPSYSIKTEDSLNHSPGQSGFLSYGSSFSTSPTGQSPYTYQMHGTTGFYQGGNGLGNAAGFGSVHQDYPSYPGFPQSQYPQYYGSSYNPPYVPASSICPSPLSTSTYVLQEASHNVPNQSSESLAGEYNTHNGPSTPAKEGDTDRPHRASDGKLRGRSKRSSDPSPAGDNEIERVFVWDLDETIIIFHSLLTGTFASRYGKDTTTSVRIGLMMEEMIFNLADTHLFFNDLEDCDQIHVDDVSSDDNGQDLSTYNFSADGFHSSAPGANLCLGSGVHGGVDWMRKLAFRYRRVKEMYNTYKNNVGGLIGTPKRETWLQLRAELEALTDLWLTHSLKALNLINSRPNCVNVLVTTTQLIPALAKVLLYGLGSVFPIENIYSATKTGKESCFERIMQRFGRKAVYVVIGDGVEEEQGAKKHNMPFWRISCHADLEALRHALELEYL
Target sequence (Q15475 whole entry, looked up): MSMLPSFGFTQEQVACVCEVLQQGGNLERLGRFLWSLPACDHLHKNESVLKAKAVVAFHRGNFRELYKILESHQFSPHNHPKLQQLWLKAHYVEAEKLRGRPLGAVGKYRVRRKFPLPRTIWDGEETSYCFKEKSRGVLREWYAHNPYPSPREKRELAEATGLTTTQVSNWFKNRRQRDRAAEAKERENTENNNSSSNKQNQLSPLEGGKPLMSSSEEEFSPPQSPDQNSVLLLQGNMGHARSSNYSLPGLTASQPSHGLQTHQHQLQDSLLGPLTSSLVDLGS
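GST-Six1 + His-Eya2 (5X stock: 250/500 nM); Tris pH 8.0, 300 mM NaCl, 0.05% BSA, 0.02% Tween 20; GSH donor/Ni acceptor beads; 1 h 37 °C dark; AlphaScreen readout.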
BAZ2B block = blocks human BAZ2B; Q9UIF8; AlphaScreen BAZ2B-H3K14Ac peptide displacement; Potency, µM (titrated, usually from 114 µM), most hits filed as inhibitors; 360,000 compounds, 4.4% hits; note: nearly all actives have a fitted effect of over 60% in size
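Inhibition is scored as reduced AlphaScreen emission. The BAZ2B/b-H3(5-23)K14Ac complex (50 nM each) in PBS pH 7.4, 0.01% Tween-20 meets compound (up to 110 uM) for 30 min at RT before bead addition.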
Of the large screens only hits and unclear results are named; the others gave an inactive call; ! = not active in a repeat. Shown are actives, neighbours in structure and some others; about 10% of the full set was active somewhere. Unless noted, calls come from the whole dose curve; as a rule, active = well fitted inhibition curve with a large enough effect; inconclusive = small, poorly fitted or top-dose-only effect; inactive = no such curve, though single readings can be large or run the other way.

COc1cccc(/C=N/n2c(-c3cc(C)[nH]n3)n[nH]c2=S)c1OC	JMJD2A Tudor 1.78µM (no result: G9a block, CtBP-E1A inh)
CC(=O)CSc1nc(-c2ccccc2)[nH]c1S(=O)(=O)c1ccc(C)cc1	none (no result: CtBP-E1A inh, Six1-Eya2 inh)
Cc1ccc(C(C)C)c(OCCCN(C)Cc2ccccc2)c1	HP1b chromo inh inconclusive, G9a block 10µM, JMJD2A Tudor 22µM, BAZ2B block inconclusive
O=[N+]([O-])c1ccc(O)c(/C=N/Nc2ccccc2Cl)c1	G9a block 6.3µM (no result: CtBP-E1A inh)
CC1CCc2c(sc(NC(=O)COC(=O)c3ccc(O)cc3)c2C#N)C1 (centres undefined)	G9a block 40µM, JMJD2A Tudor inconclusive
O=C(NC1CCCC1)C(c1ccncc1)N(Cc1ccccc1)C(=O)c1ccc(-c2ccccc2)[nH]1 (centres undefined)	JMJD2A Tudor inconclusive, BAZ2B block 45µM
COc1ccc(Nc2ncc(C(=O)Nc3cccc(Cl)c3)c3ccccc23)cc1	JMJD2A Tudor 79µM, BAZ2B block 79µM (no result: CtBP-E1A inh, Six1-Eya2 inh)
Oc1ccc2c(c1)c1ccccc1c1ncccc21	CtBP-E1A inh inconclusive, Six1-Eya2 inh inconclusive (no result: G9a block, BAZ2B block)
O=C(Nc1ccccn1)c1ccc2c(c1)OCO2	G9a block 50µM
CC(O)CNCCNCc1cccs1 (centres undefined)	G9a block 5.6µM, JMJD2A Tudor inconclusive
CCOc1ccc(NC(=O)CSc2nc3c(oc4ccccc43)c(=O)n2-c2cc(C)cc(C)c2)cc1	none (no result: CtBP-E1A inh, Six1-Eya2 inh)
C/C=C/Cn1c(SCc2ccc(Cl)cc2)nc2c1c(=O)[nH]c(=O)n2C	G9a block 45µM
Oc1ccc(Cl)cc1C=NN1CCCCCC1	JMJD2A Tudor 56.2µM (no result: G9a block, BAZ2B block)
O=C(NC1CCCCCC1)C(=S)N1CCOCC1	HP1b chromo inh inconclusive, G9a block inconclusive, JMJD2A Tudor 79.4µM, BAZ2B block inconclusive
O=C(Nc1ccc(S(=O)(=O)N2CCC(c3nc4ccccc4s3)CC2)cc1)c1ccccc1	G9a block inconclusive (no result: CtBP-E1A inh, Six1-Eya2 inh)
COc1cc(/C=N/NC(=O)CN(Cc2ccco2)S(=O)(=O)c2ccccc2)ccc1O	CtBP-E1A inh -92, Six1-Eya2 inh -82
COc1cc(CN2CCC(C(=O)N3CCCC(C)C3)CC2)cc(Br)c1O (centres undefined)	HP1b chromo inh inconclusive, G9a block 7.9µM, JMJD2A Tudor inconclusive, BAZ2B block 22µM
COCCn1nnnc1C(c1cccc(C#N)c1)N1CCCCCC1 (centres undefined)	G9a block 45µM, BAZ2B block inconclusive
CSCC[C@H](NC(=O)Cc1c(C)c2cc3c4c(oc3cc2oc1=O)CCCC4)C(=O)O	G9a block 44.7µM (no result: CtBP-E1A inh)
O=C(CCc1ccccn1)N1CCCC(Nc2cccc(F)c2)C1 (centres undefined)	JMJD2A Tudor 7.1µM
O=C1c2ccccc2C2=Nc3ccccc3SC(c3cccc(F)c3)C12 (centres undefined)	HP1b chromo inh 28µM, G9a block inconclusive, JMJD2A Tudor 22µM, Six1-Eya2 inh inconclusive, BAZ2B block 28µM
CC1(C)NC(=O)N(CCCCOc2cccc(C(F)(F)F)c2)C1=O	none
c1ccc(-c2cn(-c3ccccc3)c3ncnc(N4CCN(c5ccccc5)CC4)c23)cc1	none (no result: CtBP-E1A inh, Six1-Eya2 inh)
O=C(Cc1ccc(NC(=O)N2CCCCc3ccccc32)cc1)NCc1ccccc1	none (no result: CtBP-E1A inh, Six1-Eya2 inh)
N#Cc1ccccc1Sc1ccccc1C(=O)NCC(c1ccco1)N1CCCCC1 (centres undefined)	G9a block inconclusive (no result: CtBP-E1A inh)
Oc1ccc(/C=N/N2CCCCC2)c(O)c1O	G9a block 1.58µM, JMJD2A Tudor 8.91µM, BAZ2B block inconclusive
NCCC(O)(P(=O)(O)O)P(=O)(O)O	none (no result: HP1b chromo inh, CtBP-E1A inh, JMJD2A Tudor, Six1-Eya2 inh, BAZ2B block)
Cc1ccc(C(=O)Nc2ncccc2O)o1	JMJD2A Tudor 3.5µM, BAZ2B block inconclusive
O=C(N=C1N=C2C=CC(Br)=CN2Cc2ccccc21)c1ccc([N+](=O)[O-])cc1[N+](=O)[O-]	G9a block 50µM, JMJD2A Tudor inconclusive
C(=N\N1CCN(C2c3ccccc3-c3ccccc32)CC1)/c1ccccn1	HP1b chromo inh inconclusive, JMJD2A Tudor 18µM, BAZ2B block 20µM
COc1cccc(CNC(=O)C2CCN(c3nc4ccc(Cl)cc4[nH]3)CC2)c1	none (no result: CtBP-E1A inh, Six1-Eya2 inh)
CCN1C(=O)[C@H]2[C@H]3[C@H](O)[C@H](O)C/C(=N\O[C@H](C)c4cn([C@H](CO)Cc5ccccc5)nn4)[C@@H]3CC[C@H]2C1=O	G9a block inconclusive (no result: HP1b chromo inh, CtBP-E1A inh, JMJD2A Tudor, Six1-Eya2 inh)
Cc1nc2ccc3nc(NC(=O)c4ccco4)sc3c2s1	JMJD2A Tudor inconclusive (no result: G9a block, BAZ2B block)
CC(=O)NCCNC(=O)CCCc1nnc2n(CC(C)C)c(=O)c3sccc3n12	none (no result: CtBP-E1A inh, Six1-Eya2 inh)
Cc1c(Cl)ccc2sc(N3CCN(C(=O)c4ccco4)CC3)nc12	BAZ2B block inconclusive (no result: CtBP-E1A inh, Six1-Eya2 inh)
COc1ccc(N=c2cc(-c3ccc(OC)cc3)oc3ccccc23)cc1	G9a block 14µM, JMJD2A Tudor 40µM, Six1-Eya2 inh inconclusive, BAZ2B block 28µM
O=c1[nH]c(=S)[nH]c2c1C(c1cc([N+](=O)[O-])c(N3CCOCC3)cc1N1CCOCC1)O2 (centres undefined)	G9a block 45µM
COc1ccc(COC(=O)N/C=C/c2ccco2)cc1	G9a block 50.1µM
CCOc1ccc(C2C(C#N)=C(N)N(N(C)C)C3=C2C(=O)CC(C)(C)C3)cc1 (centres undefined)	G9a block 35µM
Cc1cc(C)cc(NC(=O)CN2CCN(c3ncccn3)CC2)c1	BAZ2B block inconclusive
Cc1cc(Cl)c(OCCOCCN2CCNCC2)c(Cl)c1	none (no result: G9a block, CtBP-E1A inh, BAZ2B block)
COc1ccc(Cl)cc1NC(=S)N(Cc1ccc(C(=O)O)cc1)Cc1ccc(OC)c(OC)c1	G9a block 28µM
COc1cc(OC)c(OC)cc1/C=C1/Cc2ccccc2C1=O	none (no result: CtBP-E1A inh)
CN(C)c1ncc2nc(-c3cccs3)c(=O)n(-c3ccccc3)c2n1	none (no result: HP1b chromo inh, CtBP-E1A inh, JMJD2A Tudor, Six1-Eya2 inh, BAZ2B block)
CCOC(=O)C1CCCN(C(c2ccccn2)c2c(C)[nH]c3ccccc23)C1 (centres undefined)	G9a block 1.41µM
COCCCNC(=S)N/N=C/c1ccc2c(c1)OCO2	none (no result: CtBP-E1A inh)
CCCCCCC(=O)NCC(=O)OCC(=O)c1ccccc1	G9a block 25µM
CCOC(=O)c1ccc(NC(=O)c2c(NCc3cc(OC)c(OC)cc3OC)sc3c2CCCC3)cc1	HP1b chromo inh inconclusive, G9a block 7.1µM, JMJD2A Tudor 25µM, BAZ2B block 25µM (no result: CtBP-E1A inh, Six1-Eya2 inh)
Cc1cc(=S)nc(-c2ccccn2)[nH]1	G9a block inconclusive, CtBP-E1A inh -68.8, JMJD2A Tudor inconclusive, Six1-Eya2 inh -84.9, BAZ2B block inconclusive
COc1ccc(N2CCN(C(=O)c3cccc(S(=O)(=O)N4CCCc5ccccc54)c3)CC2)cc1	JMJD2A Tudor inconclusive, BAZ2B block inconclusive (no result: CtBP-E1A inh)
Cc1cc(NC(=O)c2ccc(F)cc2)n(-c2ccccn2)n1	none
Cn1c(C2CCCN2C(=O)OC(C)(C)C)n[nH]c1=S (centres undefined)	G9a block 22µM, JMJD2A Tudor 45µM
